# Reference: the supplement of paper PMC6089552
# The campaign covered roughly 3,200 compounds. About 300 (9.4%) showed activity. This excerpt belongs to a sample that is enriched for actives. A number with no mark means an inactive call.
# System: A673/TR/shEF
# Assay: cell viability (LOESS-normalised, relative to median of negative controls) (log2 ratio); higher = more viable cells (less compound effect), active = hit call of the paper (over 3 MAD below the median)
# Details: treatment time: 72 h
# How it was run: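 Doxycycline, present or absent from 24 h before compounds, was used to induce EWS-FLI1 shRNA knockdown in A673/TR/shEF Ewing sarcoma cells at 1,500 per well in 384-well plates. Cells then received library compounds at two or more concentrations, or DMSO controls, for three days. Viability was measured by CellTiter-Glo luminescence on an Envision reader, and per-plate LOESS correction, division by the negative-control median and log2 transformation followed.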
# [1] = 0.25 µM, library screen: screen1, EWS-FLI1 expression: high (no doxycycline)
# [2] = 0.25 µM, library screen: screen1, EWS-FLI1 expression: low (doxycycline-induced shRNA knockdown)
# [3] = 2.5 µM, library screen: screen1, EWS-FLI1 expression: high (no doxycycline)
# [4] = 2.5 µM, library screen: screen1, EWS-FLI1 expression: low (doxycycline-induced shRNA knockdown)
# [5] = 0.25 µM, library screen: screen2, EWS-FLI1 expression: high (no doxycycline)
# [6] = 0.25 µM, library screen: screen2, EWS-FLI1 expression: low (doxycycline-induced shRNA knockdown)
# [7] = 2.5 µM, library screen: screen2, EWS-FLI1 expression: high (no doxycycline)
# [8] = 2.5 µM, library screen: screen2, EWS-FLI1 expression: low (doxycycline-induced shRNA knockdown)
structure (smiles),measurement,setting,value
O=c1cc([C@H]2Oc3cc(O)cc(O)c3C[C@H]2O)cc2c([C@H]3Oc4cc(O)cc(O)c4C[C@H]3O)cc(O)c(O)c2c1O,cell viability (log2),[1],0.0869
same,cell viability (log2),[2],0.0834
same,cell viability (log2),[3],0.134
same,cell viability (log2),[4],0.162
C[n+]1cc2c3c(ccc2c2ccc4cc5c(cc4c21)OCO5)OCO3,cell viability (log2),"0.025 µM, library screen: screen2, EWS-FLI1 expression: high (no doxycycline)",0.0722
same,cell viability (log2),"0.025 µM, library screen: screen2, EWS-FLI1 expression: low (doxycycline-induced shRNA knockdown)",0.0049
same,cell viability (log2),[1],0.0872
same,cell viability (log2),[2],0.0117
same,cell viability (log2),[5],0.116
same,cell viability (log2),[6],0.0651
same,cell viability (log2),[3],-0.232 (active)
same,cell viability (log2),[4],-0.0123
same,cell viability (log2),[7],-0.101 (active)
same,cell viability (log2),[8],-0.0563
same,cell viability (log2),"25 µM, library screen: screen2, EWS-FLI1 expression: high (no doxycycline)",-4.23 (active)
same,cell viability (log2),"25 µM, library screen: screen2, EWS-FLI1 expression: low (doxycycline-induced shRNA knockdown)",-4.28 (active)
COc1ccc(C(=O)C=Cc2ccccc2)cc1,cell viability (log2),[1],0.0817
same,cell viability (log2),[2],0.0563
same,cell viability (log2),[3],0.0612
same,cell viability (log2),[4],0.0356
CC(C)=CC1C(CO)C1(C)C (stereo unspecified),cell viability (log2),[1],0.105
same,cell viability (log2),[2],0.00359
same,cell viability (log2),[3],0.117
same,cell viability (log2),[4],0.123
CCOC(=O)c1sc(C)c2c(=O)n(C3CCCCC3)cnc12,cell viability (log2),[1],0.0769
same,cell viability (log2),[2],0.0757
same,cell viability (log2),[3],0.067
same,cell viability (log2),[4],-0.0142
Cc1ccc(S(=O)(=O)/C=C/C#N)cc1,cell viability (log2),"0.025 µM, library screen: screen1, EWS-FLI1 expression: high (no doxycycline)",0.231
same,cell viability (log2),"0.025 µM, library screen: screen1, EWS-FLI1 expression: low (doxycycline-induced shRNA knockdown)",-0.0315
same,cell viability (log2),[1],0.131
same,cell viability (log2),[2],0.0518
same,cell viability (log2),[5],0.14
same,cell viability (log2),[6],-0.0223
same,cell viability (log2),[3],-0.841 (active)
same,cell viability (log2),[4],-0.123
same,cell viability (log2),[7],-0.102 (active)
same,cell viability (log2),[8],0.0315
same,cell viability (log2),"25 µM, library screen: screen1, EWS-FLI1 expression: high (no doxycycline)",-3.58 (active)
same,cell viability (log2),"25 µM, library screen: screen1, EWS-FLI1 expression: low (doxycycline-induced shRNA knockdown)",-2.12 (active)
CC(C)(C)c1ccc(S(=O)(=O)/C=C/C#N)cc1,cell viability (log2),[5],0.205
same,cell viability (log2),[6],0.163
same,cell viability (log2),[7],-0.121 (active)
same,cell viability (log2),[8],0.0273
C[C@@H](Oc1ccccc1)C(=O)N[C@@H]1C(=O)N2[C@@H]1SC(C)(C)[C@@H]2C(=O)O,cell viability (log2),[1],0.0816
same,cell viability (log2),[2],0.0301
same,cell viability (log2),[3],0.188
same,cell viability (log2),[4],0.189
CC1=C[C@@H]2[C@@H](CC1)[C@](C)(O)CC[C@H]2C(C)C,cell viability (log2),[1],0.0888
same,cell viability (log2),[2],0.0211
same,cell viability (log2),[3],0.101
same,cell viability (log2),[4],0.102
C=C1C2CC[C@@]3(C)[C@H](c4ccoc4)OC(=O)C[C@]13O[C@H]1C[C@H](OC(C)=O)C(C)(C)[C@H](CC(=O)OC)[C@@]21C,cell viability (log2),[1],0.122
same,cell viability (log2),[2],0.0225
same,cell viability (log2),[3],0.146
same,cell viability (log2),[4],0.192
Cc1onc(-c2c(Cl)cccc2Cl)c1C(=O)Nc1ccc(Br)cc1F,cell viability (log2),[1],0.112
same,cell viability (log2),[2],0.103
same,cell viability (log2),[3],0.116
same,cell viability (log2),[4],0.0234
O=C(/C=C/c1ccc(O)c(O)c1)O[C@H](Cc1ccc(O)c(O)c1)C(=O)O,cell viability (log2),[1],0.0508
same,cell viability (log2),[2],0.0752
same,cell viability (log2),[3],0.0833
same,cell viability (log2),[4],0.158
O=C(O)/C=C/c1ccc(O)c(O)c1,cell viability (log2),[1],0.082
same,cell viability (log2),[2],-0.0191
same,cell viability (log2),[5],0.181
same,cell viability (log2),[6],0.126
same,cell viability (log2),[3],0.109
same,cell viability (log2),[4],0.0871
same,cell viability (log2),[7],0.0522
same,cell viability (log2),[8],0.0284
O=C(/C=C/c1ccc(O)c(O)c1)OCCc1ccccc1,cell viability (log2),[5],0.197
same,cell viability (log2),[6],0.0712
same,cell viability (log2),[7],-0.129 (active)
same,cell viability (log2),[8],0.0968
N[C@@H](CSCSC[C@H](N)C(=O)O)C(=O)O,cell viability (log2),[1],0.0746
same,cell viability (log2),[2],0.0305
same,cell viability (log2),[3],0.129
same,cell viability (log2),[4],0.147
N#Cc1c(-c2ccc(Br)cc2)cc(-c2ccc3c(c2)OCO3)c(C#N)c1N,cell viability (log2),[1],0.0622
same,cell viability (log2),[2],0.109
same,cell viability (log2),[3],0.154
same,cell viability (log2),[4],0.0524
CCCc1occc(=O)c1C=CO,cell viability (log2),[1],-0.0143
same,cell viability (log2),[2],0.0143
same,cell viability (log2),[3],0.203
same,cell viability (log2),[4],0.0516
Nc1ccc(S(=O)(=O)Nc2ccnn2-c2ccccc2)cc1,cell viability (log2),[1],0.0545
same,cell viability (log2),[2],-0.0171
same,cell viability (log2),[5],0.053
same,cell viability (log2),[6],0.048
same,cell viability (log2),[3],0.14
same,cell viability (log2),[4],0.0403
same,cell viability (log2),[7],-0.179 (active)
same,cell viability (log2),[8],-0.12 (active)
Nc1ccc(S(=O)(=O)Nc2ncccn2)cc1,cell viability (log2),"0.103 µM, library screen: screen3, EWS-FLI1 expression: high (no doxycycline)",0.169
same,cell viability (log2),"0.103 µM, library screen: screen3, EWS-FLI1 expression: low (doxycycline-induced shRNA knockdown)",0.0541
same,cell viability (log2),[1],0.0966
same,cell viability (log2),[2],0.142
same,cell viability (log2),"0.308 µM, library screen: screen3, EWS-FLI1 expression: high (no doxycycline)",0.163
same,cell viability (log2),"0.308 µM, library screen: screen3, EWS-FLI1 expression: low (doxycycline-induced shRNA knockdown)",0.0301
same,cell viability (log2),"0.926 µM, library screen: screen3, EWS-FLI1 expression: high (no doxycycline)",0.117
same,cell viability (log2),"0.926 µM, library screen: screen3, EWS-FLI1 expression: low (doxycycline-induced shRNA knockdown)",0.108
same,cell viability (log2),[3],0.146
same,cell viability (log2),[4],0.202
same,cell viability (log2),"2.8 µM, library screen: screen3, EWS-FLI1 expression: high (no doxycycline)",0.14
same,cell viability (log2),"2.8 µM, library screen: screen3, EWS-FLI1 expression: low (doxycycline-induced shRNA knockdown)",0.0823
same,cell viability (log2),"8.3 µM, library screen: screen3, EWS-FLI1 expression: high (no doxycycline)",0.0532
same,cell viability (log2),"8.3 µM, library screen: screen3, EWS-FLI1 expression: low (doxycycline-induced shRNA knockdown)",0.0153
same,cell viability (log2),"25 µM, library screen: screen3, EWS-FLI1 expression: high (no doxycycline)",0.0911
same,cell viability (log2),"25 µM, library screen: screen3, EWS-FLI1 expression: low (doxycycline-induced shRNA knockdown)",0.15
Nc1ccc(S(=O)(=O)Nc2ccccn2)cc1,cell viability (log2),[1],0.0477
same,cell viability (log2),[2],0.097
same,cell viability (log2),[3],0.18
same,cell viability (log2),[4],0.163
COC(=O)C[C@H]1C(C)(C)C(=O)[C@@H]2CC3C4=CC(=O)O[C@@H](c5ccoc5)[C@]4(C)CC[C@@H]3[C@@]1(C)C2=O (stereo partly specified),cell viability (log2),[1],0.00456
same,cell viability (log2),[2],0.0839
same,cell viability (log2),[3],0.0543
same,cell viability (log2),[4],0.0477
COc1ccc2c(c1)O[C@@H]1c3ccc(OC)cc3OC[C@H]21,cell viability (log2),[1],0.0429
same,cell viability (log2),[2],0.176
same,cell viability (log2),[3],0.0512
same,cell viability (log2),[4],0.136
C[C@H]1O[C@@H](O[C@H]2[C@@H](O)C[C@H](O[C@H]3[C@@H](O)C[C@H](O[C@H]4CC[C@@]5(C)[C@H](CC[C@@H]6[C@@H]5C[C@@H](O)[C@]5(C)[C@@H](C7=CC(=O)OC7)CC[C@]65O)C4)O[C@@H]3C)O[C@@H]2C)C[C@H](O)[C@@H]1O,cell viability (log2),[1],-0.0229
same,cell viability (log2),[2],-0.153
same,cell viability (log2),[3],-2.32 (active)
same,cell viability (log2),[4],-1.91 (active)
C[C@H]1O[C@@H](O[C@H]2[C@@H](O)C[C@H](O[C@H]3[C@@H](O)C[C@H](O[C@H]4CC[C@@]5(C)[C@H](CC[C@@H]6[C@@H]5CC[C@]5(C)[C@@H](C7=CC(=O)OC7)CC[C@]65O)C4)O[C@@H]3C)O[C@@H]2C)C[C@H](O)[C@@H]1O,cell viability (log2),[1],-2.45 (active)
same,cell viability (log2),[2],-2.04 (active)
same,cell viability (log2),[3],-3.94 (active)
same,cell viability (log2),[4],-4.23 (active)
C[C@]12CC[C@H](O)C[C@H]1C[C@@H]1OC13C2[C@H](O)C(=O)[C@]1(C)[C@@H](C2=CC(=O)OC2)CC[C@]31O (stereo partly specified),cell viability (log2),[1],0.026
same,cell viability (log2),[2],-0.0692
same,cell viability (log2),[3],0.111
same,cell viability (log2),[4],-0.106
